A selection: hits, their analogues and other compounds. The true share with any hit is near 17%.
ClpP mod – qHTS Assay for Activators of ClpP. ATP-dependent Clp protease proteolytic subunit (Bacillus subtilis (strain 168)), P80244. purified B. subtilis ClpP, FRET peptide cleavage, 20 min. Potency, µM (highest dose often 57.5 µM), without a hit: at the top dose activity change, negative = active. actives 1.9% (n = 340,000). AID 651965, 2013; active means well fitted falling curve with a large enough effect; inconclusive means small, poorly fitted or top-dose-only effect; inactive means no such curve, though single readings can be large or run the other way; further: the source files actives as falling curves though it sought activators and does not explain the sign; nearly all actives have a fitted effect of over 65% in size
Target sequence (P80244 whole entry, looked up): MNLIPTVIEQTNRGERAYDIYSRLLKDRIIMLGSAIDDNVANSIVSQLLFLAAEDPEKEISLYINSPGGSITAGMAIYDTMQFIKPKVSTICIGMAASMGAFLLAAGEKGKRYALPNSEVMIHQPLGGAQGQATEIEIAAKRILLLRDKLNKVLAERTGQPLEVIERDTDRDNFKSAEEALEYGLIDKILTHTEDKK
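ClpP 10 microg/mL final, pH 8 Tris/KCl buffer with BSA, glycerol, Tween-20; compound pinned in; FRET-FV substrate; RT 20 min; Ex320/Em430; ΔFRET vs ADEP 5.8 microM, DMSO, no enzyme.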
TDP1 cell CPT – growth inhibition of DT40 Tdp1-/-;hTDP1 cells with camptothecin (screen for TDP1 inhibitors); chicken DT40 Tdp1-/-;hTDP1 cells + 20 nM CPT, ATP luminescence, 48 h; Potency, µM (top dose mostly 46.2 µM), inactives show at the highest dose activity change, negative = growth inhibition, hits mostly inhibitors; actives 12% (n = 420,000); AID 686979; further: on the % scale 0 is the no-effect control and ±100 the full control effect; nearly all actives have a fitted effect of over 55% in size
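Cell growth measured by CellTiter-Glo luminescence after a minimum 48 h, 37 C compound exposure with 20 nM CPT in Tdp1-knockout DT40 cells stably expressing hTDP1, seeded 400/well; qHTS titration format.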
DT40 TDP1 no CPT – qHTS for Inhibitors of human tyrosyl-DNA phosphodiesterase 1 (TDP1): qHTS in cells in absence of CPT; DT40 Tdp1-/- hTDP1 cells, no CPT, ATP luminescence, 48 h; Potency, µM (top dose mostly 46.2 µM), for the others: at the top dose activity change, negative = growth inhibition, usual class: inhibitors; actives 15% (n = 420,000); AID 686978, 2013; further: on the % scale 0 is the no-effect control and ±100 the full control effect; nearly all actives have a fitted effect of over 55% in size
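A cellular qHTS used chicken DT40 cells lacking endogenous Tdp1 but carrying stably transfected human TDP1. Compounds were applied without camptothecin, and cell growth kinetics were judged by ATP-dependent luminescence after ≥48 hr.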
TDP1 block – blocks human tyrosyl-DNA phosphodiesterase 1; recombinant TDP1, AlphaScreen DNA substrate cleavage; Q9NUW8; AID 485290; Potency, µM (highest dose often 130 µM), for the others: at the highest dose activity change, negative = inhibition, actives largely listed as inhibitors; actives 0.28% (n = 350,000); further: on the % scale 0 is the no-effect control and ±100 the full control effect; nearly all actives have a fitted effect of over 40% in size
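AlphaScreen read-out: signal falls as enzyme removes the 3' tyrosine-FITC from a 5'-biotinylated DNA oligo (15 nM, 5 min, RT). Enzyme was E. coli-made recombinant Tdp1 at 1 nM, exposed to compound for 15 min beforehand; beads 10 ug/ml, 10 min.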
An asterisk follows results filed as active; ? = inconclusive; . = no result given; [ ] = remark or other dose. Unless noted, the call rests on the fitted dose curve; in most records, active means well fitted curve in the direction sought with a large enough effect; inconclusive means small, poorly fitted or top-dose-only effect, or another doubt; inactive means no such curve, though single readings can be large; an effect the other way counts as inactive or inconclusive. Potency means the concentration at half of the fitted maximal effect.

SMILES	ClpP mod	TDP1 cell CPT	DT40 TDP1 no CPT	TDP1 block
CCN(CC)c1ccc(NC(=O)C(NS(=O)(=O)c2cccs2)C(C)C)c(C)c1 (stereo not drawn)	0.5%	20.6µM*	20.6µM*	0.9%
O=C(NCC1CCCCC1)c1csc([C@@H]2C[C@H](O)[C@@H](CO)O2)n1	-1.2%	7.5%	0.9%	.
N#Cc1cc2c(=O)n3ccccc3nc2n(-c2ccccc2Cl)c1=O	3.9%	7.31µM*	?	-2.3%
O=C(c1ccc(Cl)c(S(=O)(=O)N2CCCCC2)c1)N1CCN(c2ccccc2)CC1	0.8%	23.1µM*	?	3.6%
CCCCCCCCCCCCCCCCCC(=O)[O][Al]	.	0.2%	-6.8%	.
O=C(/C=C/c1ccco1)Nc1ccc(Oc2ccc(Cl)cc2)cc1	0.4%	4.11µM*	3.26µM*	0.0%
Cc1ccc(-c2c[n+](CC(=O)Nc3nc(-c4ccc(F)cc4)cs3)c3n2CCC3)cc1	-0.6%	11.6µM*	10.3µM*	5.3%
Cc1ccc2nc(SCC(=O)NCCc3ccccc3)nc(=O)n2c1	28.2µM*	2.4%	-2.9%	0.0%
COc1ccc(C(=O)N2CCC(C(=O)Nc3ccc(Cl)cc3)CC2)cc1	-7.3%	5.8µM*	?	.
Cc1cccc(-n2c(=O)cc(N3CCN(c4ccc(F)cc4)CC3)[nH]c2=O)c1	-2.0%	?	18.4µM*	-5.2%
Cc1cc(C)cc(NC(=O)Cn2c(C(F)(F)F)nc3ccccc32)c1	0.7%	-24.4%	-21.9%	.
CC(C)c1ccc(-c2noc(C3CCCN(C(=O)c4ccc(F)cc4F)C3)n2)cc1 (stereo not drawn)	-1.4%	?	20.6µM*	2.3%
Cc1ccc(CNC(=O)c2ccc([N+](=O)[O-])o2)cc1	-3.2%	16.4µM*	?	-1.0%
O=C(CN1C(=O)NC(c2ccccc2)(c2ccccc2)C1=O)N1CCN(c2ccccc2F)CC1	1.7%	?	4.11µM*	1.5%
CC(=O)c1ccc(Nc2nc(C(N)COCc3ccccc3)cs2)cc1 (stereo not drawn)	-8.9%	23.1µM*	?	.
Cc1ccc(SCC(=O)OCC(=O)N(C)CC(=O)Nc2ccccc2Cl)cc1	-0.3%	-13.4%	-16.8%	-1.8%
O=S(=O)(NCC(c1cccnc1)N1CCN(c2ccc(F)cc2)CC1)c1cccs1 (stereo not drawn)	-0.9%	?	?	8.7%
CCN(C(=O)CN1C(=S)NC(C)(C)CC1C)c1ccc(C)c(C)c1 (stereo not drawn)	.	14.6µM*	23.1µM*	3.7%
Cc1ccc(-c2nc3ccc(Cl)cc3c(=O)n2O)cc1	.	?	16.4µM*	.
COc1ccccc1N/C(N)=N/c1nc(CSc2ccc(C)cc2)cc(=O)[nH]1	-0.6%	18.4µM*	7.31µM*	9.6%
CC(C)n1c(-c2ccc(C(C)(C)C)cc2)n[nH]c1=S	-2.5%	11.2µM*	?	4.0%
Cc1ccc(Cn2c(SCc3ccc(C(=O)NCCc4ccccc4)cc3)nc3ccncc32)cc1	-24.3%	14.6µM*	11.6µM*	5.1%
COc1ccccc1NC(=O)c1ccc2nc(C)sc2c1	.	-2.2%	-16.5%	1.5%
Cc1cccc(C)c1NC(=O)C(CCc1ccccc1)n1c(=O)c(-c2cc3ccccc3[nH]2)nc2ccccc21 (stereo not drawn)	1.1%	7.31µM*	6.51µM*	.
COc1ccc(NC(=O)CSc2nncs2)cc1S(=O)(=O)N1CCCCC1	1.7%	-20.3%	5.2%	2.2%
SMILES	ClpP mod	TDP1 cell CPT	DT40 TDP1 no CPT	TDP1 block
COc1ccc(C(=O)Nc2ccc(NC(=O)c3ccccn3)cn2)cc1	0.5%	-7.0%	-20.0%	0.2%
Cc1nccc2oc(=O)c(NC(=O)c3ccc(Cl)cc3)cc12	.	-3.7%	-7.5%	-5.9%
CCOc1ccc2cc(C3CC(c4ccco4)=NN3S(=O)(=O)c3ccccc3)c(Cl)nc2c1 (stereo not drawn)	-21.0%	?	?	10.3%
Cc1noc(C)c1COC(=O)c1cccc(S(=O)(=O)N2CCCCCC2)c1	-1.4%	14.6µM*	14.6µM*	2.0%
CC1(C)Cc2cccc(OC(=O)NCCc3ccc(F)cc3)c2O1	1.4%	?	?	.
COC(=O)c1[nH]c2cc(OC)c(OC)cc2c1NC(=O)Oc1ccccc1	31.6µM*	24.3%	-14.7%	2.3%
CCOc1ccccc1NC(=O)c1ccc(F)c(S(=O)(=O)NCc2ccc3c(c2)OCO3)c1	2.1%	-33.8%	?	7.8%
COc1cc2c(cc1NC(=O)CSc1nc3cc(Cl)ccc3s1)oc1ccccc12	5.62µM*	?	11.6µM*	5.3%
Cc1cc(/C=C(\C#N)C(=O)OCC(=O)N(C)c2c(N)n(Cc3ccccc3)c(=O)[nH]c2=O)c(C)n1CC(C)C	-0.1%	-14.6%	?	.
Cc1cc(Cl)ccc1C(=O)C1CCCN(C(=O)c2ccsc2)C1 (stereo not drawn)	1.2%	?	?	.
COCCN(C(=O)COC(=O)/C=C/c1ccc(C(F)(F)F)cc1)c1c(N)n(Cc2ccccc2)c(=O)[nH]c1=O	0.5%	20.6µM*	20.6µM*	-7.4%
Cc1ccc(CN2C(=O)c3ccccc3Sc3ccc(C(=O)NCc4ccco4)cc32)cc1	-6.8%	-20.8%	?	-2.6%
COC(=O)[C@]12CCCCC=C1N(CCc1ccc(OC)c(OC)c1)C(=O)[C@H](CC(=O)NCCCN1CCCC1=O)C2	-1.3%	10.1%	-15.6%	.
CCc1cccc(C)c1NC(=O)CCn1c(=O)c2cccn2c2ccccc21	-12.1%	?	23.1µM*	0.0%
COc1ccc([C@H]2N[C@]3(CCCN(Cc4ccc(C)cc4)C3=O)[C@H]3C(=O)N(C)C(=O)[C@@H]23)cc1	-0.3%	-18.4%	?	.
Cc1ccc(C(=O)N2CCN(c3ccccc3F)CC2)cc1NC1=NC2CS(=O)(=O)CC2S1 (stereo not drawn)	-2.2%	4.5%	0.1%	1.9%
CN1CCC(n2[nH]c(-c3ccccc3)c(Cc3ccccc3)c2=O)CC1	.	8.2%	?	.
COc1cccc(CNC(=O)CSc2ncc(S(=O)(=O)c3ccc(Br)cc3)c(=O)[nH]2)c1	-3.2%	-3.2%	15.7%	1.8%
Cc1cccc(-n2c(O)c(C=NC3CCS(=O)(=O)C3)c3ccccc3c2=O)c1C (stereo not drawn)	.	5.17µM*	?	8.4%
COCCn1c(SCc2ccc(C(=O)OC)o2)nc2ccccc2c1=O	-3.0%	?	20.6µM*	4.1%
CCCNc1ncnc2c1cnn2C1CCCCO1 (stereo not drawn)	-7.5%	2.0%	-14.1%	.
Oc1cccc(-c2sc3ccccc3c2-c2ccc(OCCN3CCCCC3)cc2)c1	?	18.4µM*	11.6µM*	.

High-throughput results: PubChem BioAssay, National Center for Advancing Translational Sciences (NCATS)
